VACV mCherry inh: vaccinia inhibition (mCherry reporter) | AID 720579 | Potency, µM (top dose mostly 36.5 µM), inactives show at the highest dose activity change, negative = inhibition, usual class: inhibitors | Vaccinia virus mCherry reporter infection, fluorescence | 0.63% of 310,000 active; calls by dose curve; tested in A549 cells; further: potency means the concentration at half of the fitted maximal effect; on the % scale 0 is the no-effect control and ±100 the full control effect; nearly all actives have a fitted effect of over 35% in size
VACV Venus inh: inhibitors of vaccinia virus (Venus reporter). AID 720580. Vaccinia virus Venus reporter expression, fluorescence. 0.46% of 330,000 active. Potency, µM (series often up to 36.5 µM), inactives show top-dose activity change, negative = inhibition, actives largely listed as inhibitors; calls by dose curve; tested in A549 cells; further: potency means the concentration at half of the fitted maximal effect; on the % scale 0 is the no-effect control and ±100 the full control effect; nearly all actives have a fitted effect of over 30% in size
HCV inh: HCV inhibition; 3.4% of 340,000 active; Huh7.5.1 HCVcc-Cre infection, luciferase reporter, 44 h; Potency, µM (top dose mostly 41.8 µM), for inactives: at the highest dose activity change, negative = inhibition, most hits filed as inhibitors; further: potency means the concentration at half of the fitted maximal effect; on the % scale 0 is the no-effect control and ±100 the full control effect
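Reporter virus HCVcc-Cre (~0.5 moi) infects cells exposed to compound; seeding density 1,000 cells/well with 4 h settling beforehand. Luminescence, 15 sec read, taken 44 h post-infection following a 15 min RT substrate incubation.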
Marburg entry inh: inhibitors of Marburg virus binding or cell entry. Marburg virus pseudotyped entry inhibition, cell reporter. Potency, µM (doses to about 37.8 µM), inactives show at the top dose activity change, negative = inhibition, hits mostly inhibitors. 1.8% of 300,000 active. AID 540276; calls by dose curve; tested in HEK293 cells; further: potency means the concentration at half of the fitted maximal effect; on the % scale 0 is the no-effect control and ±100 the full control effect
HCMV inh: human cytomegalovirus inhibition | 4.5% of 410,000 active | activity change, negative = inhibition, % at 57.5 µM | HFF cells, HCMV-luciferase reporter, 72 h; hits give low values | AID 1259415; in the data active means activity change below about -60%; inconclusive means no clear call, values can overlap the other calls; inactive means above about -39%; further: on the % scale 0 is the no-effect control and ±100 the full control effect
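Human foreskin fibroblasts infected with luciferase-reporter HCMV at MOI 1 PFU/cell, compounds at two doses. Luciferase measured 72 h post infection; normalized to buffer-only basal and Salinomycin (10uM) controls.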
Lassa entry inh: blocks Lassa virus binding to or entry into cells; Lassa virus pseudotype entry inhibition, cell reporter; Potency, µM (top dose mostly 37.9 µM), for inactives: top-dose activity change, negative = inhibition, most hits filed as inhibitors; 1.2% of 300,000 active; AID 540256; calls by dose curve; tested in HEK293 cells; further: potency means the concentration at half of the fitted maximal effect; on the % scale 0 is the no-effect control and ±100 the full control effect; nearly all actives have a fitted effect of over 50% in size
HCV confirm: confirmation of hepatitis C virus inhibitors. Potency, µM (series often up to 41.8 µM), for the others: top-dose activity, negative = inhibition, hits mostly inhibitors. HCVcc-Cre infectious virus cell assay, luciferase, inhibition. shares compounds with HCV inh. AID 720575. 78% of 640 active; further: potency means the concentration at half of the fitted maximal effect; nearly all actives have a fitted effect of over 80% in size
HCV host tox: host cell cytotoxicity counter-screen for HCV inhibitors | HCV host cell line cytotoxicity counterscreen | 22% of 640 active | Potency, µM (doses to about 41.8 µM), inactives show at the top dose activity change, negative = cytotoxicity, most hits filed as inhibitors | shares compounds with HCV inh | AID 720576;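 further: potency means the concentration at half of the fitted maximal effect; 44 h compound exposure; on the % scale 0 is the no-effect control and ±100 the full control effect; nearly all actives have a fitted effect of over 55% in size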
Numbers without * were called inactive; i = inactive; ? = inconclusive; . = no result shown; [ ] = remark or other dose. A selection: hits, their analogues and other compounds. The true share with any hit is near 7.8%. Unless noted, the call rests on the fitted dose curve; in most records, active means well fitted curve in the direction sought with a large enough effect; inconclusive means small, poorly fitted or top-dose-only effect, or another doubt; inactive means no such curve, though single readings can be large; an effect the other way counts as inactive or inconclusive.

SMILES	VACV mCherry inh	VACV Venus inh	HCV inh	Marburg entry inh	HCMV inh	Lassa entry inh	HCV confirm	HCV host tox
CCOc1ccccc1NC(=O)C1CCN(c2nc(-c3ccc(OC)cc3)no2)CC1	i	-22%	-7%	.	9	.	.	.
Cn1c(=N)n(CC(=O)c2ccc(Br)s2)c2ccccc21	-27%	-20%	?	?	6	?	.	.
CCOC(=O)c1cc2n(c1/N=C/N(C)C)-c1ccccc1C2=O	-18%	6%	?	?	31	?	?	35%
COc1cc(OC)c2ccc(=O)oc2c1C(CCN1CCOCC1)c1ccc2c(c1)OCO2 (stereo not drawn)	i	-23%	2%	.	15	.	.	.
CCOC(=O)Cn1nc(-c2ccc(C)cc2)ccc1=O	.	.	19%	15%	30	2%	.	.
COc1cc(CNCCc2ccc(S(N)(=O)=O)cc2)ccc1OCC(=O)NC1CCCCC1	.	.	?	?	13	4%	.	.
COc1cc2onc(C3CCN(C(=O)C(C)(C)C)CC3)c2cc1OC	.	.	.	.	-11	.	.	.
CC1CN(C)C(C)CC1OC(=O)C(c1ccccc1)c1ccccc1 (stereo not drawn)	.	.	?	.	-6	.	25µM*	-22%
COc1ccc(CN2C(=O)C(CC(C)C)Nc3ncnc(N4CCN(c5ccccn5)CC4)c32)cc1 (stereo not drawn)	-16%	?	0%	.	20	.	.	.
O=S(=O)(c1ccccc1)c1nnn2c1nc(NC1CCN(Cc3ccccc3)CC1)c1ccccc12	.	.	8.9µM*	.	-18	.	14µM*	-11%
COc1ccc(-c2csc(NC(C)c3nc4cc(Cl)c(Cl)cc4n3CCCO)n2)cc1 (stereo not drawn)	?	?	8.9µM*	.	-15	.	13µM*	11%
COc1c(N2CCN[C@H](C)C2)c(F)cc2c(=O)c(C(=O)O)cn(C3CC3)c12	-6%	-7%	14%	.	.	.	.	.
CC(C)NC1CCC(Nc2ccnc3cc(Cl)ccc23)CC1 (stereo not drawn)	-7%	-21%	2.8µM*	2.8µM*	?	?	4µM*	-72%
C/C(=N\NC(=S)Nc1cc(S(=O)(=O)N2CCOCC2)ccc1Cl)c1ccccc1F	-37%	-27%	?	?	-92*	?	22µM*	?
O=C(N/N=C/c1ccc[nH]1)c1ccc(Cl)cc1	-8%	-8%	5µM*	-19%	?	?	14µM*	14µM*
CN(C)S(=O)(=O)c1cccc(-c2csc(N/N=C/c3ccco3)n2)c1	?	-19%	?	-26%[46.1 µM]	-37	-6%	.	.
Cc1ccc(N=Nc2cc(C)ccc2N)cc1	i	-9%	3.2µM*	.	0	.	3.1µM*	?
COc1ccc(S(=O)(=O)N(C)C)cc1NC(=O)C1CCN(c2ncnc3sc(C)c(C)c23)CC1	.	.	8.9µM*	.	?	.	8.9µM*	?
CCn1nnc(-c2ccccc2NC(=O)C(F)(F)F)n1	-4%	-8%	?	9%	19	19%	?	-17%
Cn1c(SCC(=O)NCC2CCCO2)ncc(C(=O)Nc2ccccc2)c1=O (stereo not drawn)	-12%	-4%	5µM*	?	-2	-14%	9%	39%
CCCN(C(=O)CCc1nc(-c2ccc(OC)cc2)no1)c1ccccc1F	-6%	3%	.	-5%[46.1 µM]	-26	?	.	.
CCOc1ccc2c(C)nc(NC3=NC(C)(C)C=C(C)N3)nc2c1	-17%	?	5µM*	?	97	-18%	7µM*	?
C=CCn1c(-c2cccs2)nc2ccccc21	.	-20%	?	15%[46.1 µM]	-26	6%	-28%	-35%
COC(=O)/C(C#N)=C\c1c(OC)[nH]c2ccccc12	.	.	4µM*	.	?	.	11µM*	23%
CC#CC[N+](C)(C)CCCCCCCCCCCC	.	.	5µM*	10µM*	-101*	?	14µM*	-42%
SMILES	VACV mCherry inh	VACV Venus inh	HCV inh	Marburg entry inh	HCMV inh	Lassa entry inh	HCV confirm	HCV host tox
CCOC(=O)c1c(-c2ccccc2)oc2ccc(O)cc12	.	.	2.8µM*	.	-1	.	14µM*	-30%
CCNC(=O)COC(=O)C1C(C(=O)OCC)=C(C)NC(C)=C1C(=O)OCC	.	.	7%	22%	11	3%	.	.
CCOCCn1c(=NC(=O)c2cc(Cl)sc2Cl)sc2cc(S(N)(=O)=O)ccc21	.	.	-12%	-5%	.	2%	.	.
CCCc1ccc(C2C3=C(CC(C)(C)CC3=O)NC3=C2C(=O)c2ccccc23)cc1 (stereo not drawn)	-26%	?	2.2µM*	?	?	?	11µM*	?
COc1ccc(C[C@H]2NC[C@H](O)[C@H]2OC(C)=O)cc1	0.45µM*	0.89µM*	?	.	-98*	.	7µM*	-12%
COc1cccc(NS(=O)(=O)c2ccc3c(c2)CCCN3C(=O)C2CCC2)c1	-27%	-15%	.	.	-14	?	.	.
CC(=O)c1sc(NC(=O)CCS(=O)(=O)c2ccc(C)cc2)nc1C	-28%	?	2.8µM*	?	4	-25%	?	?
COc1ccc(O)c(CN2CCOc3c(cc(-c4cccc(OC)n4)cc3OC)C2)c1	-15%	-5%	.	.	.	.	.	.
CCOC(=O)N1CCC(NC(=O)c2cnn(-c3ccc(C)cc3C)c2C2CCN(C(=O)OC(C)(C)C)CC2)CC1	-7%	-9%	.	.	12	5%[46.1 µM]	.	.
Nc1nc(F)nc2c1ncn2[C@@H]1O[C@H](CO)[C@@H](O)[C@H]1O	1µM*	1.1µM*	0.79µM*	.	-96*	.	2µM*	6.3µM*
Cc1ccc(C)c2nc(SCC(=O)N3CCCc4ccccc43)c(C#N)cc12	.	.	6.3µM*	-26%	12	-19%	7µM*	15%
Cc1cc(NC(=S)N(CCN2CCCCC2)Cc2ccco2)ccc1Cl	-23%	-20%	8.9µM*	?	?	?	25µM*	-14%
O=C(Cc1ccccc1)Nc1nc(-c2cccc([N+](=O)[O-])c2)cs1	-12%	-2%	5%	-12%	-8	-4%	.	.
